# From PubChem
# HIF-2a inh: HIF-2a inhibition; 786-0 RCC cells HIF-2a reporter, luciferase luminescence, overnight; inhibition, % at 18.8 µM; 360,000 tested, 0.72% active;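 active = inhibition of the luminescence signal of 40% or more relative to plate controls, in a single-dose primary screen at 18.75 µM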
# TWEAK-Fn14 inh: blocks TWEAK-Fn14 interaction in a reporter cell assay; AID 1159606; inhibition, % at 10 µM; TWEAK-stimulated Fn14 reporter cells, luciferase luminescence, 8 h; 360,000 tested, 2% active; in the data active = inhibition above about 50%
# TROY NFkB inh: TROY signaling inhibition | Q293 LMP1-TROYcd NF-kB luciferase reporter, 4 h | inhibition, % at 10 µM | 360,000 tested, 0.98% active | AID 1347056;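 active = compounds whose plate-normalised and pattern-corrected inhibition of the luciferase reporter signal at the single screening dose is 50% or more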
# TRAIL sens C8: caspase-8 TRAIL sensitization; 360,000 tested, 1% active; AID 624354; inhibition (viability loss, TRAIL sensitization), % at 10 µM; NB7+C8 cells + TRAIL, ATPlite viability luminescence;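 active = compounds causing at least 50% loss of cell viability in the single-dose screen, relative to plate controls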
# HSP90 inh: inhibitors of HSP90 luciferase refolding in rabbit reticulocyte lysate; luciferase refolding luminescence, 3 h; inhibition, % at 5.6 µM; 290,000 tested, 0.91% active; AID 1789;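 active = inhibition above the screen-wide mean plus 3 SD, computed separately per campaign, cut at about 16% in these data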;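 also: 0% = DMSO wells and 100% = 60 µM geldanamycin wells; inhibitors lower the luminescence because luciferase stays unfolded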
# aSyn 5UTR inh: 5' untranslated region of α-synuclein, MLPCN primary screen; 300,000 tested, 0.82% active; inhibition, % (tested at 7.5 µM); alpha-synuclein 5'UTR reporter, inhibitor activity; in the data active = inhibition above about 60%; inconclusive = no clear call, values can overlap the other calls;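 also: H4 neuroglioblastoma cells stably carrying SNCA 5'UTR luciferase fusion; 0% = DMSO wells and 100% = positive control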
# An asterisk follows results filed as active; i = inactive; ? = inconclusive; · = no result given. Most compounds without a hit are left out; they make up all but 3.9% or so of the library.
SMILES,HIF-2a inh,TWEAK-Fn14 inh,TROY NFkB inh,TRAIL sens C8,HSP90 inh,aSyn 5UTR inh
CC(=O)c1ccc(NS(=O)(=O)Cc2ccc(Cl)cc2)cc1,-5,37,63*,-27,-1,-16
Cc1ccc(-n2c(O)c(C=Nc3ccc4c(c3)OCO4)c3ccccc3c2=O)cc1C,-17,12,63*,21,0,8
CC1CCCN(c2ccc([N+](=O)[O-])cc2C(=O)c2ccccc2)C1 (stereo not drawn),23,-12,4,15,4,84*
COc1cc(/C=N/Nc2ccccc2)ccc1O,-1,17,17,-15,3,-8
CC(C)(C)NC(=O)C1(C)CCC(=O)N1C1CCN(Cc2ccccc2)CC1 (stereo not drawn),3,-10,-7,6,·,·
CN(C)c1cc(NC(=O)CNC(C)(C)C)c2ccccc2n1,20,51*,-2,6,4,20
O=C(NCc1ccc(F)cc1)C(c1ccccc1)c1ccccc1,21,54*,1,-10,4,-11
O=C(NCc1cc(C(F)(F)F)ccc1Cl)c1cccc2c1C(=O)c1ccc(N3CCCCC3)cc1S2(=O)=O,-2,1,3,9,·,·
Cc1cccc(C(=O)OCC(=O)c2ccc3c(c2)OCO3)c1O,-252,-24,-22,28,4,-153
CC1(C(=O)NS(=O)(=O)Cc2ccccc2)CCN1C(=O)Cc1ccccc1Cl (stereo not drawn),1,1,-12,-7,·,·
CC(=O)NNc1ncnc2c1cnn2-c1ccc(C)c(Cl)c1,-115,73*,61*,-16,3,-69
Cc1noc(C)c1C(=O)Nc1ccc(N(C)C)cc1,-9,-16,11,5,-5,-19
O=C(Nc1ccc(-c2nc3ccccc3o2)cc1)c1ccc(N2C(=O)C3C4C=CC(C4)C3C2=O)cc1 (stereo not drawn),-87,21,57*,40,1,-32
COc1cccc(CN2CCN(Cc3cc4ccccc4o3)CC2CCO)c1 (stereo not drawn),1,1,5,-1,1,22
c1ccc2nc3c(nc2c1)[nH]c1ccccc13,-193,7,-62,52*,-3,-171
C=CCNC(=O)c1cc(-c2ccc3c(c2)OCO3)on1,-48,48,5,51*,15,-8
Cc1ccsc1C(=O)N/N=C/c1ccc2c(c1)OCO2,-90,55*,-2,29,9,-99
CCC(C)(C)NC(=O)CN(C(=O)c1snc(C(N)=O)c1N)c1ccc2c(c1)OCCO2,-12,31,-9,0,-2,-22
CC(=O)c1c(C)[nH]c(C(=O)Nc2cccc3ccccc23)c1C,8,40,46,0,5,-16
CN(c1cccc(NC(=O)Nc2cccc(Cl)c2)c1)S(C)(=O)=O,-205,82*,5,18,-1,-92
N#CCCCC#Cc1ccc2c(c1)COc1c3ccccc3nn1-2,-19,93*,81*,77*,·,77*
COc1ccc(/C=C2\CCc3ccccc3C2=O)cc1O,-133,74*,31,66*,4,14
C[C@@H]1CN([C@H](C)CO)C(=O)CCCn2nncc2CO[C@H]1CN(C)C(=O)Nc1cccc2ccccc12,14,29,44,-2,·,·
O=C(CSc1ccc(Cl)cc1)NC1CCCc2ccccc21 (stereo not drawn),19,-5,74*,19,6,5
O=C(CC1SC(=O)N(Cc2cccc3ccccc23)C1=O)Nc1nccs1 (stereo not drawn),9,-16,11,53*,2,6
SMILES,HIF-2a inh,TWEAK-Fn14 inh,TROY NFkB inh,TRAIL sens C8,HSP90 inh,aSyn 5UTR inh
CCn1nc(C(=O)OCC(=O)c2cc(C)n(Cc3cccs3)c2C)c2ccccc2c1=O,-161,10,11,21,33*,-59
Cn1c(O)c(C=NCCCCCC(=O)O)c(=O)n(C)c1=O,20,11,7,-11,·,·
COC(=O)[C@H](CC(C)C)NC(=O)Nc1ccc2c(c1)OCCO2,-10,66*,32,-14,-1,-26
COC(=O)[C@@]12C[C@@H](CC(=O)NCc3cccc4ccccc34)C(=O)N(Cc3ccc4c(c3)OCO4)C1=CCC(C)(C)C2,-42,·,·,-11,·,·
Cc1ccc(Cc2c(C(C)(C)C)nc3cc(C)c(Br)c(C)n23)cc1,27,1,-23,-29,·,·
O=C(NCc1ccccc1)c1cc(C2CCCN(C(=O)CCCc3ccccc3)C2)on1 (stereo not drawn),-4,4,10,11,·,·
Cc1occc1C(=O)N/N=C/c1ccc(-c2ccccc2)cc1,-133,34,15,35,45*,-29
FC(F)(F)c1cc(Cl)c2nc(-c3ccco3)c(Cc3ccccc3C(F)(F)F)n2c1,21,6,-3,1,·,·
CCOc1ccccc1NC(=O)CSc1nc2nc(-c3cccs3)cc(C(F)(F)F)c2c(=O)[nH]1,18,-11,63*,3,-3,1
Cn1nnnc1SCc1csc(Nc2ccccc2)n1,-150,4,-11,-9,3,-109
COc1ccc2cc(-c3cc(C(=O)OCC(=O)Nc4c(C)n(C)n(-c5ccccc5)c4=O)c4ccccc4n3)ccc2c1,-76,60*,-49,97*,3,?
COc1cccc(-c2noc(-c3ccc4c(c3)OCO4)n2)c1,-144,53*,9,66*,-4,-1
Cc1nn(CCCC(=O)NCCc2ccccc2)c(C)c1[N+](=O)[O-],7,-13,8,10,2,2
COc1ccc(N=[N+]([O-])c2ccc(OC)cc2)cc1,-82,62*,-6,67*,·,·
CC1=C/C(=N\Nc2ccccc2[N+](=O)[O-])CC(C)(C)C1,-11,12,58*,-6,-1,6
Cc1ccc(Cn2c(C(C)Nc3nc(-c4ccc(F)cc4)cs3)nc3cc(Cl)c(Cl)cc32)cc1 (stereo not drawn),-30,52*,45,16,·,-19
CC(Oc1ccc(F)cc1)C(=O)Nc1nc(-c2ccccn2)cs1 (stereo not drawn),11,-94,74*,8,·,49
N/C(=N\OC(=O)C12CC3CC(CC(C3)C1)C2)c1ccncc1,-22,-14,-12,20,-2,-29
Cc1ccc(N2CC(C(=O)NCc3cccnc3)CC2=O)cc1 (stereo not drawn),4,2,5,-7,-2,3
CCOC(=O)Nc1ccc(N2CCOCC2)c(S(=O)(=O)Nc2ccc(Cl)cc2)c1,-1,-1,4,26,·,·
CN(C)S(=O)(=O)c1ccc(Nc2nc(C3CC3)nc3c2nnn3Cc2ccccc2Cl)cc1,28,87*,49,20,-1,30
